Laboratory results from the OligoGym collection.

These sequences were tested against CD48 (assay: pooled miR-30 sensor sort-seq; sequence = guide strand). Details: shRNA.
Further: reference of the scale not given here.

Sequence | sensor-assay potency score (higher = more potent)
TACAGGGTCAAGCACTTGCAGC | -1.55
TCCCATTCTACAATCTTCTGGT | -0.143
TTGTTTGTAGTTCTCAGGCAGG | -0.932
TTGGATTCAAAGTACTTAGATT | -1.05
TTGATCTTCCATTCTTGCTCAT | 0.311
TAATGTTGTCACAATTTTGGGT | 0.114
TTCTATCTTCTCAATTTTGATG | -0.753
TGAGGATCAAGTCTGACCCTGC | 0.0902
TTAACTTGAAAATCCTCGTTGA | 1.27

What follows are sequences tested against CD58 in the same assay as above. Details: shRNA.

Sequence | sensor-assay potency score (higher = more potent)
TTCTTCTTAAAGCAGCTGCTTC | -0.594
TAATAAGTTGATGACAGCCAAA | -1.7
TAAAAGATGAGAAAGCTCTGAA | 0.844
TTGTTTTTTCCATAGGACCTCT | -0.0433
TTTAAAGGCACATTGCTTGGTA | 0.706
TACAGCACAATACATGTTGTAA | -0.704
TTATCCTTTTGTTTTTTCCATA | -1.18
TTAAAAGATGAGAAAGCTCTGA | -0.214
TTGCTCCATAGGACAATCCCAT | -1.06
TTTGTTGGGAAAAACAGCTGAT | -0.0646
TTCATATACAGCACAATACATG | -1.42
TTTCATACTCATCTTCATCTGA | 0.555
TTGAGTTACGTTTACATTGCTC | -0.143
TAAAGAAAGAACTTCATGGTAT | 0.701
ATATACAGCACAATACATGTTG | 0.0974
TATAAGTGCATATCTGTGTCTT | 0.724
TTACAAAAGTATCTACATCATC | -0.687
TAAAATAATTTAGTTATGCTGT | -0.222
TACATGTTGTAATTACTGCTAA | -0.161
TAATGCTCTGGTATCATGCATT | -0.599
TTAAAATATATACTGGTTGAGT | -0.467
TATACAGCACAATACATGTTGT | -0.688
TTGTGGAAGATCATTTTCCATC | -1.11

Each sequence was assayed against CD86 in the same assay as above. Details: shRNA.

Sequence | sensor-assay potency score (higher = more potent)
ATTGAAATAAGCTTGAATCTTC | 0.247
ATTATCTTGAGATTTCTGCATA | -0.445
TAAGCTTGAATCTTCAGAGGAG | 0.681
TAGCAAGCACTGACAGTTCAGA | -0.996
TCTTGGTCTGTTCACTCTCTTC | -1.55
TTTTCTCTTTTCTTGGTCTGTT | -0.104
TTATATTAGAAATTGGTACTAT | 0.249
TATTGCTCGTAACATCAGGGAA | -0.935
